High-throughput results (PubChem)
In the library only some 3.5% were active in any assay of this set; here they are far more common.
TEAD-YAP inh = TEAD-YAP interaction inhibition | inhibition, % at 9.12 µM | 640,000 compounds, 1.4% hits | HEK-TIYL cells, TEAD-Gal4/YAP UAS-luciferase luminescence | AID 1259422; in the data active means inhibition above about 32%
GPR151 ag = activators of human GPR151; Q8TDV0; PathHunter beta-arrestin GPR151 cells, luminescence; activation, % at 11.2 µM; 650,000 compounds, 1% hits; AID 1508602; in the data active means activation above about 4.9%
FBW7 activator = activators of human E3 ligase FBW7; Q969H0; AlphaScreen FBW7–phospho-cyclin E peptide binding, activator screen; normalized activity (activation), % at 26.1 µM; 650,000 compounds, 0.13% hits; AID 1259310; in the data active means normalized activity above about 1.9%;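 further: purified mutant Fbw7 with reduced substrate affinity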
Target sequence (Q969H0 whole entry, looked up): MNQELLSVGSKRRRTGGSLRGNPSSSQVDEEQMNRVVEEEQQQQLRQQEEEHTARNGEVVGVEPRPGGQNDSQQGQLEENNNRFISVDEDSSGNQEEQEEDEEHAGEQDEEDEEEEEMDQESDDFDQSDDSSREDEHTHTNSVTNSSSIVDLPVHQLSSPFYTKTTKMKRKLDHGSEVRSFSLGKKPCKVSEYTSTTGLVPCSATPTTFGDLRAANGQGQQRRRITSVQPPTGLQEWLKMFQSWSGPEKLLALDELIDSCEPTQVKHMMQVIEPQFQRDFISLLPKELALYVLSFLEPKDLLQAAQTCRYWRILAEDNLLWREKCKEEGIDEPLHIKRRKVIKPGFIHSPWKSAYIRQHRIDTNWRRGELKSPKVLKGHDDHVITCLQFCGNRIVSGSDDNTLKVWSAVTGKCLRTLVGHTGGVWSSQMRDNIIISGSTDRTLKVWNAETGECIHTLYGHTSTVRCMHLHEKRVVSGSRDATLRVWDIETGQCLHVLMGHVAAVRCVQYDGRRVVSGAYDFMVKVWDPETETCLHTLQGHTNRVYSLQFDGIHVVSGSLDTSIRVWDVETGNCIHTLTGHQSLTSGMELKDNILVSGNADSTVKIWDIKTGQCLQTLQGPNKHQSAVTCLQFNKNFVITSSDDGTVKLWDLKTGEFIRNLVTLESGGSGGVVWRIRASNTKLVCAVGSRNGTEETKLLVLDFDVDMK
MITF primary = inhibitors of human MITF; AlphaScreen MITF homodimerization, bead proximity signal; inhibition, % at 2.6 µM; 650,000 compounds, 0.91% hits; AID 1259374; in the data active means inhibition above about 50%
GPR151 confirm = confirmation of human GPR151 activators | shares compounds with GPR151 ag | GPR151 PathHunter beta-arrestin cells, luminescence, 90 min; % of EA-reagent control over plate median | activation, % at 11.2 µM | 6,700 tested, under 10 active;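 active means mean percent activation across replicates above the confirmation screen cutoff of 4.91%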
GPR119 counter = counter-screen for GPR151 activators: effect on human GPR119 | shares compounds with GPR151 ag | GPR119 PathHunter beta-arrestin cells, luminescence, 90 min; 0 = compound-well median, 100 = enzyme-acceptor control | activation, % at 11.2 µM | 6,700 compounds, 0.3% hits | AID 1508611;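 active means mean percent activation in the counterscreen above 29.09%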;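 further: counterscreen on off-target GPR119 to flag nonselective hits from the GPR151 activator screen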
A number is an active result; n = inactive; x = not tested or not shown; ! = repeats disagree.

SMILES	TEAD-YAP inh	GPR151 ag	FBW7 activator	MITF primary	GPR151 confirm	GPR119 counter
CCCc1ccc(C(=O)/C=C/N(C)C)cc1	n	5.7	n	n	n	n
Brc1ccc2ncnc(Nc3cccc4ccccc34)c2c1	n	11	n	n	n	n
O=C(COc1ccc(F)cc1)Nc1nccs1	n	n	n	n	x	x
COc1ccccc1CNC(=O)c1cnn2c(C)c(Cc3ccc(C)cc3)c(C)nc12	n	5.6	n	n	n	n
Cc1cccc(OCc2ccc(C(=O)Nc3ccc(C(N)=O)cc3)cc2)c1	n	n	n	n	x	x
COc1ccc(OCC(=O)Nc2nc3ccccc3[nH]2)cc1	n	n	n	n	x	x
O=C(NCc1ccccc1)c1ccc2c(=O)n(CCc3ccccc3)c(SCc3cccc(Cl)c3)nc2c1	n	n	n	n	x	x
COCCNc1nc2ccccc2n1CC(=O)c1ccc(OC)c(OC)c1	n	n	n	n	x	x
COc1ccc(-c2nc(NC(=O)CCC(=O)O)sc2C)cc1	n	n	n	n	x	x
COc1ccc2nc(Nc3nc(-c4ccccc4)cc(=O)[nH]3)nc(C)c2c1	n	6.8	n	n	n	n
Cc1cc(Br)ccc1N1C(=O)/C(=C/c2ccc(Br)cc2)C=C1c1ccccc1	n	n	n	n	x	x
COc1ccc([C@@H]2C[C@H](C(=O)Nc3cccnc3)N(C)S(=O)(=O)N2)cc1OC	n	n	n	n	x	x
CCC(Sc1nc2ccsc2c(=O)n1Cc1ccc2c(c1)OCO2)C(=O)NCc1cccnc1 (centres undefined)	n	n	n	n	x	x
O=C(c1cccc(Nc2nccc(-c3ccc4nc(C5CC5)[nH]c(=O)c4c3)n2)c1)N1CCCC1	n	n	n	n	x	x
Cc1ccccc1-n1c(O)c(C=NCCCC(C)C)c(=O)[nH]c1=O	n	8.5	n	n	n	n
O=C(Nc1ccc(-c2ccccc2)cc1)c1ccc(C(=O)Nc2ccc(-c3ccccc3)cc2)cc1	n	n	n	n	x	x
CCCOc1ccc(-c2ccc(C(=O)O)cc2)cc1	n	6.3	n	n	n	n
COc1ccc(OC)c(/C=C\c2onc(C)c2[N+](=O)[O-])c1	n	8.9	n	n	n	n
COc1ccccc1C(=O)Nc1ccc2c(C)cc(=O)oc2c1	n	17	n	n	n	n
Cc1cccc(NCC(=O)N/N=C/c2ccccc2O)c1	n	7.2	n	n	n	n
CCCCn1c2ccccc2c2ccccc21	n	n	n	n	x	x
COc1ccc2[nH]c(C)c(Br)c(=O)c2c1	n	6.4	n	n	n	n
CC(=O)Nc1ccc(Nc2cc(C)nc(Nc3ccc(C(F)(F)F)cc3)n2)cc1	n	5.3	n	n	n	n
O=C(NC1CCN(C(=O)Nc2cccc(Cl)c2)CC1)C1CCCCC1	n	n	n	n	x	x
N/C(CC(=O)Nc1cccc(C(F)(F)F)c1)=N\O	n	n	n	n	x	x
SMILES	TEAD-YAP inh	GPR151 ag	FBW7 activator	MITF primary	GPR151 confirm	GPR119 counter
O=C(CN(CC1CCCO1)C(=O)CCC(=O)Nc1nccs1)NCc1ccccc1 (centres undefined)	n	9.4	n	n	n	n
N#CC1=C(N)Oc2ccc3ccc(O)cc3c2C1c1cccnc1 (centres undefined)	n	n	n	n	x	x
O=C(Cc1ccc2c(c1)CCCC2)Nc1nccs1	n	n	n	n	x	x
COc1ccc(C(=O)Nc2cc([N+](=O)[O-])ccc2OC)cc1	n	n	n	n	x	x
CCOC(=O)N1CCN(c2cc(N3CCN(C)CC3)c(F)cc2[N+](=O)[O-])CC1	n	8.3	n	n	n	n
CCC(C)NC(=O)CSc1nc2ccsc2c(=O)n1CCCCCC(=O)O (centres undefined)	n	n	n	n	x	x
O=C(NC1CCCCC1)c1ccc(-n2cccc2)cc1	n	5.8	n	n	n	n
COc1cccc(CC(=O)Nc2nc3ccccc3[nH]2)c1	n	5.6	n	n	n	n
C=CCn1c(C(=O)OCC)cc2oc(C)cc21	n	5.7	n	n	n	n
CNC(=O)C(=O)NCC(c1ccco1)S(=O)(=O)c1ccc(Cl)cc1 (centres undefined)	n	5.2	n	n	n	n
COCCNC(=O)C(=O)NCc1ccco1	n	n	n	n	x	x
O=C(Nc1cc2c(cc1C(=O)c1ccccc1)OCCO2)c1ccc(Br)cc1	n	n	n	n	x	x
Cc1ccc(C(=O)N2CCC[C@@H]3CN(C(=O)CCOc4ccccc4)CC[C@@H]32)s1	n	n	n	n	x	x
Cc1c(S(=O)(=O)Nc2ccc(F)cc2)c(=O)n(C)c(=O)n1C	n	n	n	n	x	x
O=C(NCCN1CCn2cc(OCc3ccc(F)cc3)c(=O)cc2C1=O)C1CC1	n	6.7	n	n	n	n
CCn1c(=O)c(C(=O)NNC(=O)c2ccc([N+](=O)[O-])cc2)c(O)c2ccccc21	n	21	n	n	n	n
O=C(CN1CCCCC1)N/N=C/c1ccccc1O	n	5.8	n	n	n	n
CN(CC(=O)NC1CCCc2ccccc21)S(=O)(=O)c1ccc(Br)s1 (centres undefined)	n	11.5	n	n	n	n
COc1ccc(-c2nnc3ccc(SCc4ccccc4)nn23)cc1OC	n	5.6	n	n	n	n
COC(=O)c1c(C)oc2c1cc(NS(=O)(=O)c1ccc(Br)cc1)c1ccccc12	n	n	n	n	x	x
Cc1cc(=O)[nH]c(N/N=C/C=C2\N(C)c3ccccc3C2(C)C)n1	n	5.0	n	n	n	n
Cc1ccc(C(=O)N/C(=C\c2ccco2)C(=O)Nc2ccccc2)cc1C	n	5.6	n	n	n	n
O=C(CSc1nnc(-c2cccnc2)o1)c1cc2ccccc2oc1=O	n	6.2	n	n	n	n
CCC(C)c1ccc(NC(=O)N2CCOCC2)cc1 (centres undefined)	n	5.4	n	n	n	n
O=C(NCc1ccccc1)c1cccc(Nc2ccc(N3CCOCC3)cc2)n1	n	n	n	n	x	x
SMILES	TEAD-YAP inh	GPR151 ag	FBW7 activator	MITF primary	GPR151 confirm	GPR119 counter
Cn1cc(-c2ccccc2NC(=O)Nc2ccc(F)cc2F)cn1	n	n	n	n	x	x
COc1cc(CN2CCN(C(=O)c3ccccc3)CC2)cc(OC)c1O	n	n	n	n	x	x
CCCCN(Cc1ccccc1)Cc1ccco1	n	n	n	n	x	x
COc1ccc(O)c(/C=N/NC(=O)CCC(=O)Nc2cccc(C)c2)c1	n	8.7	n	n	n	n
Cc1nn(C)c(C)c1-c1nc2c(NCc3cccnc3)ncnc2n1C(C)C	n	7.1	n	n	n	n
CCOC(=O)C1=C(C)N=C2SCC(=O)N2C1c1cccc2ccccc12 (centres undefined)	n	7.6	n	n	n	n
CCc1cc2[nH]c(C(=O)OC)cc2s1	n	5.0	n	n	n	n
COC(=O)CCC(=O)Nc1ccccc1NC(=O)CCC(=O)OC	n	5.0	n	n	n	n
